Experimental findings from PubChem BioAssay (NCI) are described below.

The panel holds about 79,000 compounds, 15% with a hit somewhere; the sample as a whole holds those more often. Active and inactive are the calls of the source. Cut-off read from the data, not from the text of the source: active = growth inhibition above about 70%; inactive = the rest.

A short description of one experiment: NCI Yeast Anticancer Drug Screen. Data for the sgs1 mgt1 strain (AID 161).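 Note: 0% = growth of cultures given vehicle only.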 The conditions noted are these: S. cerevisiae sgs1 mgt1 strain, at 50.0 µM, stronger effect = higher value. In outline: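 Test agents were incubated with a DNA-repair-mutant yeast strain. Growth was then read and compared against vehicle-treated controls.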
With `CN(C)S(=O)(=O)c1ccc(Cl)cc1`, the growth inhibition is 2.7% (inactive).

Consider `COc1cc([N+](=O)[O-])c(C)cc1Br`, for which the growth inhibition is 4.45% (inactive).

In the case of `Cc1cc(C)c(S(=O)(=O)c2cccs2)c(C)c1`, the growth inhibition was -8.25% (inactive).

Take `Cc1ccc(C(C)C)c(OC(=O)NCCCCCCNC(=O)Oc2cc(C)ccc2C(C)C)c1`: the growth inhibition is 10.7% (inactive).

Turning to `O=C1c2ccccc2SC[C@@H]2CCCN12`, the growth inhibition was -3.6% (inactive).

Regarding `CCCCCCCCCCCCCCCCCCN(C)CC(COC)OP(=O)([O-])OCC[N+](C)(C)C` (stereo not given), the growth inhibition is 15.1% (inactive).

Take `Cc1ccc(C(O)/C(=N/N)c2nc3ccc([N+](=O)[O-])cc3[nH]c2=O)cc1` (stereo not given): the growth inhibition is -28.8% (inactive).

For the compound `Cc1cc2c(=O)cc(-c3ccccc3)oc2c(C(=O)O)c1C`, the growth inhibition is 14.8% (inactive).

As for `NC(=O)CSCC(=O)O`, the growth inhibition was 14.5% (inactive).

`CCn1c2ccccc2c2cc(N)c(N=Nc3ccc(-c4ccc(N)c(OC)c4)cc3OC)cc21`: the growth inhibition was 27.6% (inactive).

With `O=C(Nc1cccc(C(=O)NCCCO)c1)/C(=C/c1ccccc1)NC(=O)c1ccccc1`, the growth inhibition is 1.45% (inactive).

With `O=c1ccc(-c2ccccc2)n[nH]1`, the growth inhibition is -28.3% (inactive).

Consider `CCc1ccc(N=Nc2c(F)c(F)c(N)c(F)c2F)cc1`, for which the growth inhibition is 2.4% (inactive).

As for `Nc1cc(=O)n(-c2ccccc2)nc1Cl`, the growth inhibition was -2.25% (inactive).

Consider `Oc1ccccc1C1SC(c2ccccc2O)SC(c2ccccc2O)S1` (stereo not given), for which the growth inhibition is 95.7% (active).

Turning to `O=C(Nc1cccc2ccccc12)O/N=C/c1ccccn1`, the growth inhibition is -11.4% (inactive).

For `CC(C)(C)[N+](=O)[O-]`, the growth inhibition was -10.7% (inactive).

On to `N#CCN1CCOCC1`, for which the growth inhibition was 4.45% (inactive).

For `O/N=C(/Cc1ccccc1)c1ccccc1`, the growth inhibition was 11.1% (inactive).

`CC(CS(C)(=O)=O)S(=O)(=O)O` (stereo not given): the growth inhibition is -1.35% (inactive).

Turning to `CC(C)C(Nc1ncnc2nc[nH]c12)C(=O)O` (stereo not given), the growth inhibition was -6.65% (inactive).

For `CC(=O)Oc1ccc2c(c1)CC[C@@H]1C2[C@@H](O[N+](=O)[O-])C[C@@]2(C)C1CC[C@@H]2O[N+](=O)[O-]` (stereo not given in full), the growth inhibition was 15.2% (inactive).

As for `COc1ccc([N+](=O)[O-])cc1N=NN(C)C`, the growth inhibition is -10.8% (inactive).

Regarding `Clc1ccc(-c2csc3nc(-c4cccs4)nn23)cc1`, the growth inhibition is 16.6% (inactive).

Turning to `CC1(C)C(=O)/C=C\C(=O)C(C)(C)C(=O)/C=C\C(=O)C(C)(C)C(=O)/C=C\C(=O)C(C)(C)C(=O)/C=C\C1=O`, the growth inhibition is -9.05% (inactive).

As to `O=C(O)CC12C3C4C5C3C1C5C42` (stereo not given), the growth inhibition was 15.2% (inactive).

For the compound `O=c1c2ccccc2c2nccn2c2ccccc12`, the growth inhibition is 19.1% (inactive).

On to `CC(C)CNC(=S)N/N=C/c1ccc(C(C)C)cc1`, for which the growth inhibition is -8.4% (inactive).

With `Cc1nc2c(sc(=S)n2-c2ccccc2)c2nc3ccccc3n12`, the growth inhibition was 7.7% (inactive).

With `Oc1nc2nc[nH]n2c1N=Nc1ccccc1`, the growth inhibition was -7.5% (inactive).

Regarding `O=C1C=C(Nc2ccc(Br)cc2)c2ccccc2C1=O`, the growth inhibition was 11.6% (inactive).

In the case of `Cc1ccc(-c2cc(=O)c3cccc(CC(=O)O)c3o2)cc1`, the growth inhibition is -20.5% (inactive).

Take `O=C(Nc1c(Cl)cccc1Cl)Nc1c(Cl)cccc1Cl`: the growth inhibition is 21.1% (inactive).

Take `CCOP(=O)(OCC)C(C(=O)OC)C(=O)C(=O)Nc1cccc([N+](=O)[O-])c1` (stereo not given): the growth inhibition was 23.2% (inactive).

In the case of `O=C1C2CCC(C2)C1CN1CCOCC1` (stereo not given), the growth inhibition is -1.25% (inactive).

For `CNC(=O)C1CCC(CC2CCCCC2)CC1` (stereo not given), the growth inhibition is 77.1% (active).

With `O=C(O)c1cccc(C(=O)O)[n+]1[O-]`, the growth inhibition is -17.8% (inactive).

For `OCCOc1ccccc1-c1ccccc1`, the growth inhibition is -15.5% (inactive).

For `N#C/C(=C(/Cc1ccc(F)cc1)NP(=O)(c1ccccc1)c1ccccc1)c1ccc(F)cc1`, the growth inhibition was -10.4% (inactive).

Turning to `C=CCCCCCCCCC(=O)NC(C)C(C)(C)C` (stereo not given), the growth inhibition was 14.7% (inactive).

The nature of the next experiment: NCI Yeast Anticancer Drug Screen. Data for the cln2 rad14 strain (AID 165).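 Note: 0% = growth equal to vehicle treated cultures.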 The conditions noted are these: S. cerevisiae cln2 rad14 strain, at 50.0 µM, stronger effect = higher value. In outline: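 The screen exposed genetically defined yeast (cln2 rad14) to test compounds and scored growth inhibition relative to vehicle-treated controls.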
Take `CN(C)S(=O)(=O)c1ccc(Cl)cc1`: the growth inhibition is 0.3% (inactive).

As for `COc1cc([N+](=O)[O-])c(C)cc1Br`, the growth inhibition is -18.3% (inactive).

In the case of `Cc1cc(C)c(S(=O)(=O)c2cccs2)c(C)c1`, the growth inhibition is -6.45% (inactive).

Take `Cc1ccc(C(C)C)c(OC(=O)NCCCCCCNC(=O)Oc2cc(C)ccc2C(C)C)c1`: the growth inhibition is 11.1% (inactive).

`O=C1c2ccccc2SC[C@@H]2CCCN12`: the growth inhibition is 9.35% (inactive).

`CCCCCCCCCCCCCCCCCCN(C)CC(COC)OP(=O)([O-])OCC[N+](C)(C)C` (stereo not given): the growth inhibition is -3.45% (inactive).

Take `Cc1ccc(C(O)/C(=N/N)c2nc3ccc([N+](=O)[O-])cc3[nH]c2=O)cc1` (stereo not given): the growth inhibition is -13.2% (inactive).

As to `Cc1cc2c(=O)cc(-c3ccccc3)oc2c(C(=O)O)c1C`, the growth inhibition was -19.7% (inactive).

As for `NC(=O)CSCC(=O)O`, the growth inhibition was -0.15% (inactive).

`CCn1c2ccccc2c2cc(N)c(N=Nc3ccc(-c4ccc(N)c(OC)c4)cc3OC)cc21`: the growth inhibition is 28.8% (inactive).

For `O=C(Nc1cccc(C(=O)NCCCO)c1)/C(=C/c1ccccc1)NC(=O)c1ccccc1`, the growth inhibition was 9.35% (inactive).

On to `O=c1ccc(-c2ccccc2)n[nH]1`, for which the growth inhibition is 5% (inactive).

`CCc1ccc(N=Nc2c(F)c(F)c(N)c(F)c2F)cc1`: the growth inhibition was 2.85% (inactive).

Turning to `Nc1cc(=O)n(-c2ccccc2)nc1Cl`, the growth inhibition was -18.6% (inactive).

With `Oc1ccccc1C1SC(c2ccccc2O)SC(c2ccccc2O)S1` (stereo not given), the growth inhibition is 93.1% (active).

For `O=C(Nc1cccc2ccccc12)O/N=C/c1ccccn1`, the growth inhibition was 39.3% (inactive).

For the compound `CC(C)(C)[N+](=O)[O-]`, the growth inhibition was 4.95% (inactive).

Turning to `N#CCN1CCOCC1`, the growth inhibition was 15.2% (inactive).

Regarding `O/N=C(/Cc1ccccc1)c1ccccc1`, the growth inhibition was -17.1% (inactive).

On to `CC(CS(C)(=O)=O)S(=O)(=O)O` (stereo not given), for which the growth inhibition is -0.3% (inactive).

Consider `CC(C)C(Nc1ncnc2nc[nH]c12)C(=O)O` (stereo not given), for which the growth inhibition is -35.2% (inactive).

As for `CC(=O)Oc1ccc2c(c1)CC[C@@H]1C2[C@@H](O[N+](=O)[O-])C[C@@]2(C)C1CC[C@@H]2O[N+](=O)[O-]` (stereo not given in full), the growth inhibition was 10.1% (inactive).

Regarding `COc1ccc([N+](=O)[O-])cc1N=NN(C)C`, the growth inhibition was -6.3% (inactive).

`Clc1ccc(-c2csc3nc(-c4cccs4)nn23)cc1`: the growth inhibition is 1.65% (inactive).

In the case of `CC1(C)C(=O)/C=C\C(=O)C(C)(C)C(=O)/C=C\C(=O)C(C)(C)C(=O)/C=C\C(=O)C(C)(C)C(=O)/C=C\C1=O`, the growth inhibition was 10.5% (inactive).

Regarding `O=C(O)CC12C3C4C5C3C1C5C42` (stereo not given), the growth inhibition was 8.5% (inactive).

Turning to `O=c1c2ccccc2c2nccn2c2ccccc12`, the growth inhibition was -9.1% (inactive).

As to `CC(C)CNC(=S)N/N=C/c1ccc(C(C)C)cc1`, the growth inhibition was -46.2% (inactive).

Consider `Cc1nc2c(sc(=S)n2-c2ccccc2)c2nc3ccccc3n12`, for which the growth inhibition is -1.2% (inactive).

Turning to `Oc1nc2nc[nH]n2c1N=Nc1ccccc1`, the growth inhibition was -12.5% (inactive).

On to `O=C1C=C(Nc2ccc(Br)cc2)c2ccccc2C1=O`, for which the growth inhibition is 7.75% (inactive).

On to `Cc1ccc(-c2cc(=O)c3cccc(CC(=O)O)c3o2)cc1`, for which the growth inhibition is -3.45% (inactive).

Take `O=C(Nc1c(Cl)cccc1Cl)Nc1c(Cl)cccc1Cl`: the growth inhibition was 6.7% (inactive).

Consider `CCOP(=O)(OCC)C(C(=O)OC)C(=O)C(=O)Nc1cccc([N+](=O)[O-])c1` (stereo not given), for which the growth inhibition was -58.6% (inactive).

For the compound `O=C1C2CCC(C2)C1CN1CCOCC1` (stereo not given), the growth inhibition is 0.5% (inactive).

As for `CNC(=O)C1CCC(CC2CCCCC2)CC1` (stereo not given), the growth inhibition was 11.2% (inactive).

Consider `O=C(O)c1cccc(C(=O)O)[n+]1[O-]`, for which the growth inhibition was 2.4% (inactive).

With `OCCOc1ccccc1-c1ccccc1`, the growth inhibition is -14% (inactive).

With `N#C/C(=C(/Cc1ccc(F)cc1)NP(=O)(c1ccccc1)c1ccccc1)c1ccc(F)cc1`, the growth inhibition was 0.8% (inactive).

Consider `C=CCCCCCCCCC(=O)NC(C)C(C)(C)C` (stereo not given), for which the growth inhibition was 39% (inactive).
